How the values were obtained:
Experiment in all cases: log2 ratio of Biotin-Ahx-Ub-VS probe labelling (fragment/DMSO); higher = less target engagement (more negative = stronger competition), active = hit call of the paper (q ≤ 0.05, log2 ratio ≤ -1)
Settings in all cases: compound concentration: 200 uM; treatment time: 3 h
USP19 = target: T1, USP19 (UniProt O94966)
T1 sequence (whole entry): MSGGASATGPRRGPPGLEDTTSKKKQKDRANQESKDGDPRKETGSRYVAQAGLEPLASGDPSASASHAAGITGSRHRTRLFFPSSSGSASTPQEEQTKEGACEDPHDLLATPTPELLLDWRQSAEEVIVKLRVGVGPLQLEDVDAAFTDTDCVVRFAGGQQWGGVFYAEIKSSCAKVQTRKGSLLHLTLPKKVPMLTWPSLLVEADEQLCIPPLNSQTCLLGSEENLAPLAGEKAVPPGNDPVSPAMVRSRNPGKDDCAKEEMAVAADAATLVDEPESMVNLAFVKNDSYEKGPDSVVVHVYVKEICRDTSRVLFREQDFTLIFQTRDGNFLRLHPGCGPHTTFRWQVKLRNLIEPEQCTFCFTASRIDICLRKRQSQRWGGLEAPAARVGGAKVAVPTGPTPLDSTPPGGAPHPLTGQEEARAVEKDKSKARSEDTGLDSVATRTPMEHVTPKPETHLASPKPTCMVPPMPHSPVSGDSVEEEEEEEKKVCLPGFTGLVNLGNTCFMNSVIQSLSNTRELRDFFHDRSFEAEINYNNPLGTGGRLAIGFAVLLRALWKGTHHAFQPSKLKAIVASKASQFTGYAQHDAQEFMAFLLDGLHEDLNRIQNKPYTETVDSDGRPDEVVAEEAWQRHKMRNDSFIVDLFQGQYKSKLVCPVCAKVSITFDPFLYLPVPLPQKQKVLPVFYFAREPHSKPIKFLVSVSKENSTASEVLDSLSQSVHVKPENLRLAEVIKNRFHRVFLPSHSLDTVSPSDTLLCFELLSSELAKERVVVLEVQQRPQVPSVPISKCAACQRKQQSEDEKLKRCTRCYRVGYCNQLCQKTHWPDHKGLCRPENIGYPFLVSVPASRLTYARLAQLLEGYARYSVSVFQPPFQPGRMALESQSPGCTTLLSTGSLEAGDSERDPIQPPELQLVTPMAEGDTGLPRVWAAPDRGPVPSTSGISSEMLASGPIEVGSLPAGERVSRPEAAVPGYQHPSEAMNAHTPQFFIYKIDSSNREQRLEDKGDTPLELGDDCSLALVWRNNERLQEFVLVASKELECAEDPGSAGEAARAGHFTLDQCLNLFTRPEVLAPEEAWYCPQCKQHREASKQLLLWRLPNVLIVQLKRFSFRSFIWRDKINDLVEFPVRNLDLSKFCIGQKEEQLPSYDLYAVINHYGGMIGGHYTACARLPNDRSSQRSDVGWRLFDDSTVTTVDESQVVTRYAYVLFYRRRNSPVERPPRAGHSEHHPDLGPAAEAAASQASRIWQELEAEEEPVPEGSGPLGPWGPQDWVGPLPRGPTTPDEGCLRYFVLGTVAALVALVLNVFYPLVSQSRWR
How it was run: (§1)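 Average log2 ratios of fragment over vehicle were obtained by unpaired t-test from global-median-normalised Spectronaut label-free quantities. Proteins with ≥2 unique peptides were included. HEK293T lysate (495 µg per sample) was treated in triplicate with fragment at 200 µM or vehicle for 3 h, then with Biotin-Ahx-Ub-VS at 0.5 µM final for 1 h, and labelled DUBs were NeutrAvidin-enriched and run by diaPASEF LC-MS/MS.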

USP22 = target: T2, USP22 (UniProt Q9UPT9)
T2 sequence (whole entry): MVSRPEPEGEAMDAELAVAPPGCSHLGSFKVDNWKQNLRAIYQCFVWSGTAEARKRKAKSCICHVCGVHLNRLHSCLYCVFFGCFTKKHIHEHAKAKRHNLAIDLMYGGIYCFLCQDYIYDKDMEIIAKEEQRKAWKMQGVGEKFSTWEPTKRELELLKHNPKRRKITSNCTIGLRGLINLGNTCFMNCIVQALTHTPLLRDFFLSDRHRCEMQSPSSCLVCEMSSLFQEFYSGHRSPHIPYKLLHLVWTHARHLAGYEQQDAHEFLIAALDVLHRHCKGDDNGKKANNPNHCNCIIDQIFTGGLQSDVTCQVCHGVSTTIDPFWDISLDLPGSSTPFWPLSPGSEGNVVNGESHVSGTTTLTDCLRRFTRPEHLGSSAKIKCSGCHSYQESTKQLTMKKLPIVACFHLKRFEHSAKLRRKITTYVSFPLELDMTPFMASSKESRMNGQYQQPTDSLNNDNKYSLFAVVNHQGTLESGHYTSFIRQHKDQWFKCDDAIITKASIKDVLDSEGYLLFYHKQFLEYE
How it was run: as §1

USP24 = USP24 (UniProt Q9UPU5)
How it was run: as §1

USP25 = target: T3, USP25 (UniProt Q9UHP3)
T3 sequence (whole entry): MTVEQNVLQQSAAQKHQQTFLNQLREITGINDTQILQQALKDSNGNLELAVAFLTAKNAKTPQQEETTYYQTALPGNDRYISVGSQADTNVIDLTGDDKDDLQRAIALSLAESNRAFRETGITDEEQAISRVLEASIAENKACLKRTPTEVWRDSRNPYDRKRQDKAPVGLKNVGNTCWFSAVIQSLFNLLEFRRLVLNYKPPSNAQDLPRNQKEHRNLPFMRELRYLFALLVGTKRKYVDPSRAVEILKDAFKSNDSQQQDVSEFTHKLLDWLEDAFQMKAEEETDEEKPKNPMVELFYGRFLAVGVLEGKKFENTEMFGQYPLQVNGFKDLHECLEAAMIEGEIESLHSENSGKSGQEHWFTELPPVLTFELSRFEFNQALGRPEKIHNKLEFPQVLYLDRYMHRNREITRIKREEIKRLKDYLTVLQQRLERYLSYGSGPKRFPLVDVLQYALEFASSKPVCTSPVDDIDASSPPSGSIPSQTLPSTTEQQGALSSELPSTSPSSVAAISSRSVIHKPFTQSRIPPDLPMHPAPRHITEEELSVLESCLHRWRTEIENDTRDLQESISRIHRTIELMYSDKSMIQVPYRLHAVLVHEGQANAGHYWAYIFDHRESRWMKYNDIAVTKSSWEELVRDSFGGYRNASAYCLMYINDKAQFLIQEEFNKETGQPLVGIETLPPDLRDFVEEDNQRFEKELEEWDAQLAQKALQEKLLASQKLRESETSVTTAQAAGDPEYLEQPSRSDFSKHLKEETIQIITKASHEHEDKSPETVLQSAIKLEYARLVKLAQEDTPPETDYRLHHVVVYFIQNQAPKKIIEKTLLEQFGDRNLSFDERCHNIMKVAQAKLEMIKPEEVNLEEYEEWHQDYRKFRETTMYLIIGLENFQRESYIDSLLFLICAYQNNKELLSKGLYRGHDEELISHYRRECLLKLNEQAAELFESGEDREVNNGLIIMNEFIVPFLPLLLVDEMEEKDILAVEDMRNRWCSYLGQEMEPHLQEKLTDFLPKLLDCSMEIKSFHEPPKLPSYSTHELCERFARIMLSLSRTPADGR
How it was run: as §1

USP28 = target: T4, USP28 (UniProt Q96RU2)
T4 sequence (whole entry): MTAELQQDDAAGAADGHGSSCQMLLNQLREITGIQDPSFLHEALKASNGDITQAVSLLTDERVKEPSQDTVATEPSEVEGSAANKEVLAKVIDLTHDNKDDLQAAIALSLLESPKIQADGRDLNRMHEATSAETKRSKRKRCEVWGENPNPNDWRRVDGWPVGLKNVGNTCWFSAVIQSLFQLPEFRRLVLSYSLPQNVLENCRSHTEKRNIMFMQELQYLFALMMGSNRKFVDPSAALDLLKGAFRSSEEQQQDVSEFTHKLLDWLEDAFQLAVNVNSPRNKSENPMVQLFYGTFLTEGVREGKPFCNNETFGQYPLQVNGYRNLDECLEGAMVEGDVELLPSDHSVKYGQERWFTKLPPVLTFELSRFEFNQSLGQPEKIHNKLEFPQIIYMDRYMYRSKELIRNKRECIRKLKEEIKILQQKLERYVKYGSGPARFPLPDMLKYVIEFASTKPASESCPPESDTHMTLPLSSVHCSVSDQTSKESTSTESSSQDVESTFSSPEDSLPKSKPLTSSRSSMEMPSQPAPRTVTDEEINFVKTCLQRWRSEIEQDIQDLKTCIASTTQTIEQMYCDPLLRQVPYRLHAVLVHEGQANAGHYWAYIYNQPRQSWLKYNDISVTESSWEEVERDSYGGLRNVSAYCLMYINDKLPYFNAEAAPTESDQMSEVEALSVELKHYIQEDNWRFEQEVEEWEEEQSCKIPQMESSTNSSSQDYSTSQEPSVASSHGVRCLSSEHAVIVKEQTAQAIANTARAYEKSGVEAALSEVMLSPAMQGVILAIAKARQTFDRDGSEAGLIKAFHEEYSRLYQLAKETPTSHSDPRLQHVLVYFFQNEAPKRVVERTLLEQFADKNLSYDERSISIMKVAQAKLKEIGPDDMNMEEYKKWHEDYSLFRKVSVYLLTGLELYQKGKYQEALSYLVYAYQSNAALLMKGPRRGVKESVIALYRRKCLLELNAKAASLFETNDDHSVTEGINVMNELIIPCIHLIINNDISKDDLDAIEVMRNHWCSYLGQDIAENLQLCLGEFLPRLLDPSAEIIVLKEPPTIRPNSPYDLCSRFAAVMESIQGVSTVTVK
How it was run: as §1

Measured: log2 ratio of Biotin-Ahx-Ub-VS probe labelling

Chain of USP24 (Q9UPU5 whole entry): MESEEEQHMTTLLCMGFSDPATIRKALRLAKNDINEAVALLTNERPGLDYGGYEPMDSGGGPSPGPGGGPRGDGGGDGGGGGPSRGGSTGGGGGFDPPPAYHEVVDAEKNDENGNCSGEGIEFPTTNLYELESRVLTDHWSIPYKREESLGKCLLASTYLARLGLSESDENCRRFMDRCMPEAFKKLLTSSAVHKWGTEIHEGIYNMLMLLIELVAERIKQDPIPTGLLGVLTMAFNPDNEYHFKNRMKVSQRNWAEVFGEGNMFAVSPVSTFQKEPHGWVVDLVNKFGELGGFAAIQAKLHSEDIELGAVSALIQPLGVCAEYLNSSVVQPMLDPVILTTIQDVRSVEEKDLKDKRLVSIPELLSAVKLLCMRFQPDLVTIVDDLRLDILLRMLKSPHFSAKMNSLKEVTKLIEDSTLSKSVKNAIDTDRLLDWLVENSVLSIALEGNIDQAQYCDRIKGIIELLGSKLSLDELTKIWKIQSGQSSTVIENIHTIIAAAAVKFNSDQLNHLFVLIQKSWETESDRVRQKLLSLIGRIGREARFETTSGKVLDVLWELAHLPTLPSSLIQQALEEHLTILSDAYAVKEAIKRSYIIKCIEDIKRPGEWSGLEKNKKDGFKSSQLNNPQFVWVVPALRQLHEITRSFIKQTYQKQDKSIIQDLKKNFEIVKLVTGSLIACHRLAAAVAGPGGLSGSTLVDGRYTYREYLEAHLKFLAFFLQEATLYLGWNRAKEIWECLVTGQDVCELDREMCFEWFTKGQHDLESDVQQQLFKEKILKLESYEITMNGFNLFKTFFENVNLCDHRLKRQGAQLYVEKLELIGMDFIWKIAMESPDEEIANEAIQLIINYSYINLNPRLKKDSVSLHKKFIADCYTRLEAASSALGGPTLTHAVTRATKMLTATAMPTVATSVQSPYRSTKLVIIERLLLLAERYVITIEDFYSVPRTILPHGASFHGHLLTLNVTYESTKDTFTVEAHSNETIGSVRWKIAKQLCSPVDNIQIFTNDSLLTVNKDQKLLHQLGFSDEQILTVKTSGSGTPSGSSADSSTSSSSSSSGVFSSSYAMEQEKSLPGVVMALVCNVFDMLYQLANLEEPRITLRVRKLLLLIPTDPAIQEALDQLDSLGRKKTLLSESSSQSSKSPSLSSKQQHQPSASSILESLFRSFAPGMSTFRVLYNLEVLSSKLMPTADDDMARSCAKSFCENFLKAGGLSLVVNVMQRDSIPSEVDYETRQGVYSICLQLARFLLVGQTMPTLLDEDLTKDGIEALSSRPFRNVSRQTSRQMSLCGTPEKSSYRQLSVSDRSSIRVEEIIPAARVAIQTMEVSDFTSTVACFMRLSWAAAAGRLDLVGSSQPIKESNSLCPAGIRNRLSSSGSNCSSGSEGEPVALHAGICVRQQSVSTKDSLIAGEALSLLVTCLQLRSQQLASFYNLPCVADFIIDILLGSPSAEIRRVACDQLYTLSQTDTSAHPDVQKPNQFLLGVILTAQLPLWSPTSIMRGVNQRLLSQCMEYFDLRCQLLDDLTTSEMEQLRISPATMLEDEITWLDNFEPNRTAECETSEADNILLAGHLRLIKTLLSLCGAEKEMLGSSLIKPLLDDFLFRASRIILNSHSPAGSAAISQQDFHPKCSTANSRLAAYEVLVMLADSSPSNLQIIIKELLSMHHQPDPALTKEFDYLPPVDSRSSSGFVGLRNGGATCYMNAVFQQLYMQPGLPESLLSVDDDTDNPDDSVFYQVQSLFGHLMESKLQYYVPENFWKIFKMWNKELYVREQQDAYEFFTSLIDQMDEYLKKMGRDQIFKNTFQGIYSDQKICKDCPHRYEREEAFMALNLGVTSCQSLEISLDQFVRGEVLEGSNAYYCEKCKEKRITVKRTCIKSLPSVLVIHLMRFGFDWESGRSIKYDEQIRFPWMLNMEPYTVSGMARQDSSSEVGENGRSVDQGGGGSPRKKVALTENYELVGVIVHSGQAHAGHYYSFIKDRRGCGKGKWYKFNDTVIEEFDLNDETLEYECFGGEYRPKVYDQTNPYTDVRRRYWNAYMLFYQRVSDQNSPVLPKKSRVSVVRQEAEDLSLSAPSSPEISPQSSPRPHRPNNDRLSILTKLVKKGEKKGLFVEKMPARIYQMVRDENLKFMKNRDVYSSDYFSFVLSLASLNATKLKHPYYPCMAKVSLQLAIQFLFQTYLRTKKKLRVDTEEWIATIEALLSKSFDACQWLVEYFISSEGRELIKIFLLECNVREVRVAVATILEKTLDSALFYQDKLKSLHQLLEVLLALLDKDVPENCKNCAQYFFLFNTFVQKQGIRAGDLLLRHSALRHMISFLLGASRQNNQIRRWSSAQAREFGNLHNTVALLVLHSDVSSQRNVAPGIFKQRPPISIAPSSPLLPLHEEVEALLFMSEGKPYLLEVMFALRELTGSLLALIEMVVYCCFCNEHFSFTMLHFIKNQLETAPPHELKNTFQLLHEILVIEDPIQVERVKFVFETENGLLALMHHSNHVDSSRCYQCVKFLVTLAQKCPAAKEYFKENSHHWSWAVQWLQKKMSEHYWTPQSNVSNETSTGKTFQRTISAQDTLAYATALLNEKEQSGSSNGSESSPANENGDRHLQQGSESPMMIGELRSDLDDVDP

Cc1n[nH]c(=O)c2c(NC(=O)CCl)oc(C)c12
inactive: USP19 -0.168 | USP22 -0.281 | USP24 -0.0362 | USP25 0.114 | USP28 -0.11
